Screening data from PubChem.
MPTP block – permeability transition pore inhibition. isolated mouse mitochondria, Ca2+ swelling absorbance, 30 min. 1.4% of 360,000 active. inhibition, % at 10 µM;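 active = inhibition of 50% or more, scaled per plate between neutral and stimulator controls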
tim10-1 inh – growth inhibitors of tim10-1 mutant yeast | S. cerevisiae tim10-1 ts strain growth, BacTiter-Glo, 24 h | inhibition, % at 20 µM | 2.2% of 330,000 active | AID 463190;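 active = inhibition of at least 40%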;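 note: mutant grown at 25 °C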
tim23-1 inh – growth inhibitors of tim23-1 mutant yeast | S. cerevisiae tim23-1 growth, BacTiter-Glo luminescence, 24 h | 1.3% of 330,000 active | inhibition, % at 20 µM;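 active = growth inhibition of the mutant yeast at or above 50%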;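 note: temperature-sensitive mutant grown at 25 °C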
TIM10 inh – TIM10 yeast growth inhibition; S. cerevisiae TIM10 strain growth, BacTiter-Glo luminescence, 24 h; inhibition, % at 10 µM; 1.4% of 330,000 active; AID 463195;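 active = inhibition of 40% or more at the single tested concentration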;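 note: wild-type TIM10 isogenic control strain grown at permissive 25 °C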
Mdm2-MdmX inh – inhibitors of human Mdm2/MdmX interaction; O15151+Q00987; SaOS-2 split-luciferase Mdm2/MdmX complementation, luminescence; inhibition, % at 8 µM; 3% of 330,000 active; AID 485346;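 active = inhibition of at least 50% at 8 µM in the primary screen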
tim23-1 confirm – confirmation of tim23-1 mutant yeast growth inhibitors | S. cerevisiae tim23-1 growth, BacTiter-Glo luminescence, 24 h | shares compounds with tim23-1 inh | inhibition, % at 20 µM | 83% of 4,400 active | AID 463218;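 active = inhibition above about 39% in either of two replicate wells at 20 µM, limit read from the data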;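 note: temperature-sensitive tim23-1 mutant grown at 25 °C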
Large screens that a line does not name were inactive (follow-up assays come after a bar, where shown). Compounds with a hit are over-represented: about 6.3% of the library has one in this group of screens.

O=C(Nc1ccc2nc([C@@H]3O[C@H](CO)[C@@H](O)[C@H](O)[C@H]3O)[nH]c2c1)NC(c1ccccc1)c1ccccc1	none (no result: tim10-1 inh, tim23-1 inh, TIM10 inh, Mdm2-MdmX inh)
CC(C)c1cc(-c2cc(C(=O)Nc3ccccc3)on2)nc(NCC2CC2)n1	none (no result: MPTP block)
CCc1ccc(N/C(SC)=C(/C#N)C(N)=O)cc1	none
COc1ccc(C(=O)N2CCC(C)(C(=O)NS(=O)(=O)C3CC3)C2)cc1 (centres undefined)	none (no result: tim10-1 inh, tim23-1 inh, TIM10 inh, Mdm2-MdmX inh)
COc1ccc(NCc2ccc([N+](=O)[O-])s2)cc1	tim23-1 inh 57.8 | tim23-1 confirm 68.7
Nc1ccc2nc(SCc3cccc(F)c3)sc2c1	tim23-1 inh 56.7 | tim23-1 confirm 45.8
N#Cc1c(NC(=O)C2CC2)sc2c1CCCCC2	tim23-1 inh 51.0 | tim23-1 confirm 44.5
CC(C)Oc1cccc(C(=O)Nc2nnc([C@@H]3C[C@H](O)[C@@H](CO)O3)s2)c1	none (no result: tim10-1 inh, tim23-1 inh, TIM10 inh, Mdm2-MdmX inh)
CCOC(=O)c1c(NC(=O)Cn2nc(C(=O)O)c3ccccc3c2=O)sc2c1CCC(C)C2 (centres undefined)	none
OC(c1cccc(CN2CCCCC2)c1)c1ncc(-c2cccc3ccccc23)[nH]1 (centres undefined)	none (no result: tim10-1 inh, tim23-1 inh, TIM10 inh, Mdm2-MdmX inh)
Cc1cc2c(NC(=O)CCCC(=O)O)cccc2nn1	none
c1csc(CNc2ncnc3ccc(-c4ccc5c(c4)OCCO5)cc23)c1	tim23-1 inh 56.7 | tim23-1 confirm 44.5
CC(Cc1ccccc1)NC(=O)c1cc2ccccc2o1 (centres undefined)	tim23-1 inh 50.9 | tim23-1 confirm 53.1
O=C(Nc1ccc(F)c(Cl)c1)c1cc(C2CCCN(C(=O)CCc3ccccc3)C2)on1 (centres undefined)	none (no result: tim10-1 inh, tim23-1 inh, TIM10 inh, Mdm2-MdmX inh)
Cc1ccc(CSc2nnc(-c3cccc(S(=O)(=O)N4CCOCC4)c3)n2C2CCCC2)cc1	tim23-1 inh 51.7 | tim23-1 confirm 42.6
Cc1cc(C)c(C(=O)COC(=O)c2ccc([N+](=O)[O-])o2)cc1C	none
N#Cc1c(-c2ccc(Br)cc2)cc(-c2cccnc2)nc1N	none
COc1cccc(CN(C)C[C@@H]2OCc3cnnn3CCCC(=O)N([C@@H](C)CO)C[C@H]2C)c1	none (no result: tim10-1 inh, tim23-1 inh, TIM10 inh, Mdm2-MdmX inh)
CCC(=O)Nc1cccc(C2=NOC3(C2)C[C@@H](C(N)=O)N(C(=O)C2(C)CC2)C3)c1 (some centres undefined)	none
COC(=O)c1ccc(-c2ccc(C(c3c(C)[nH][nH]c3=O)c3c(C)[nH][nH]c3=O)o2)cc1	tim23-1 inh 57.1 | tim23-1 confirm 37.4
CC1(C)CC(=O)C=C(c2ccc(I)cc2)C1	tim23-1 inh 51.3 | tim23-1 confirm 40.7
CCOc1ccc(Br)cc1CC(=O)O	none
COCC(=O)N/N=C\c1ccccc1OC/C=C/c1ccccc1	tim23-1 inh 50.6 | tim23-1 confirm 39.3
CN(C)/C=C1/C=C(c2ccccc2)OC1=O	tim23-1 inh 56.0 | tim23-1 confirm 40.8
Nc1ncnc2c1ncn2[C@@H]1O[C@H](CO)C[C@H]1O	tim23-1 inh 60.5 | tim23-1 confirm 65.3
Cc1[nH][nH]c(=O)c1C(c1ccc(-c2cccc(Cl)c2)o1)c1c(C)[nH][nH]c1=O	tim23-1 inh 78.4 | tim23-1 confirm 61.9
Cc1cc(C)nc(Nc2nc(C(N)Cc3ccc(Cl)cc3)cs2)n1 (centres undefined)	none (no result: tim10-1 inh, tim23-1 inh, TIM10 inh, Mdm2-MdmX inh)
O=C(c1cc(-c2ccc(O)cc2)on1)N1CCc2ccccc2C1	tim23-1 inh 72.4 | tim23-1 confirm 56.1
O=C(CN1C(=O)S/C(=C/c2ccncc2)C1=O)Nc1ccccc1	tim23-1 inh 52.5 | tim23-1 confirm 51.2
Cc1nc(-c2ccc(NC(=O)C3CC3)cc2)cs1	tim23-1 inh 54.1 | tim23-1 confirm 40.0
CC(=O)Nc1cc(-c2ccoc2)cn2c(-c3ccccc3)cnc12	none (no result: tim10-1 inh, tim23-1 inh, TIM10 inh, Mdm2-MdmX inh)
CNc1cncc(-c2cccc(O)c2)n1	none (no result: tim10-1 inh, tim23-1 inh, TIM10 inh, Mdm2-MdmX inh)
O=Cc1cnc2ccccc2c1-c1ccccc1	tim23-1 inh 63.5 | tim23-1 confirm 57.5
C/C(N)=C(/C#N)C(=O)CSc1nc2ccccc2c(=O)n1Cc1ccc(C)cc1	tim23-1 inh 57.2 | tim23-1 confirm inactive
Cc1nn2c(N3CCOCC3)cc(C(C)C)nc2c1-c1ccccc1	none
Nc1ccc(-c2ncc(-c3ccccc3)o2)cc1	tim23-1 inh 51.0 | tim23-1 confirm inactive
O=C(Nc1ccc(-c2noc(CCc3ccccc3)n2)cc1)c1ccco1	tim23-1 inh 55.1 | tim23-1 confirm 61.1
